Hits are enriched below; roughly 12% of the tested compounds scored in any of these assays.
G9a inh = inhibitors of human histone lysine methyltransferase G9a | G9a H3K9 monomethylation, AlphaScreen, 2 h | Potency, µM (top dose mostly 102 µM), inactives show at the top dose activity, negative = inhibition, actives largely listed as inhibitors | actives 8.8% (n = 350,000); further: on the % scale 0 is the no-effect control and ±100 the full control effect; nearly all actives have a fitted effect of over 75% in size
Target sequence (Q96KQ7 913-1193 limits assumed): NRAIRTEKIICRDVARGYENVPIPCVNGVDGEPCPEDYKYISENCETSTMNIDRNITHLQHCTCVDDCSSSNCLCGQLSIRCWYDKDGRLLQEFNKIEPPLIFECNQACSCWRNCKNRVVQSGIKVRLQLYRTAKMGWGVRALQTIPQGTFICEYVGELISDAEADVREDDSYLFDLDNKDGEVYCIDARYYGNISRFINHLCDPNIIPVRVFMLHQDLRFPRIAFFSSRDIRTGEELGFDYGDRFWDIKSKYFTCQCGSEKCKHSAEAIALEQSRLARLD
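Readings reflect AlphaScreen signal from monomethyl-H3K9 antibody detection. HMT at 20 nM; substrate b-H3K9 500 nM; cofactor SAM 20 uM; 2 h RT reaction; compounds tested as titrations in qHTS with 15 min preincubation.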
L3MBTL1 block = L3MBTL1 (human) inhibition; Q9Y468; Potency, µM (doses to about 57.1 µM), for the others: at the highest dose activity, negative = inhibition, hits mostly inhibitors; AlphaScreen L3MBTL1–H3K9me1 peptide binding; actives 0.66% (n = 230,000); further: on the % scale 0 is the no-effect control and ±100 the full control effect; nearly all actives have a fitted effect of over 60% in size
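First, the protein-peptide complex forms for 30 min at room temperature (L3MBTL1 50 nM, biotinylated H3K9me1 peptide 75 nM). Next, compounds are pin-transferred and incubated 30 min. Finally, AlphaScreen beads are added and read after 30 min.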
Sfp inh = blocks B. subtilis Sfp PPTase activity. actives 3.5% (n = 310,000). Biochemical Sfp PPTase activity, qHTS. Q9F4F7. Potency, µM, inactives show largest response in the series, negative = inhibition, actives largely listed as inhibitors;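 further: the enzyme is Sfp with the accession as filed and its product quenches rhodamine fluorescence; 0% = enzyme reaction without inhibitor and -100% = no enzyme wells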
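Fluorescence-quenching assay: 15 nM Sfp-PPTase preincubated 15 min at room temperature with compound, then 5 uM rhodamine-CoA and 12.5 uM BHQ-2-labelled YbbR peptide added. Fluorescence (ex 525/em 598 nm) read at start and after 30 min; difference gives rate.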
HP1b binding inh = blocks HP1-beta chromodomain binding to methylated histone tails | AlphaScreen HP1-beta / biotin-H3K9me3 peptide binding | Potency, µM (doses to about 114 µM), for inactives: at the top dose activity change, negative = inhibition, most hits filed as inhibitors | actives 0.56% (n = 390,000) | AID 540317; further: nearly all actives have a fitted effect of over 70% in size
Target sequence (P83916 whole entry, looked up): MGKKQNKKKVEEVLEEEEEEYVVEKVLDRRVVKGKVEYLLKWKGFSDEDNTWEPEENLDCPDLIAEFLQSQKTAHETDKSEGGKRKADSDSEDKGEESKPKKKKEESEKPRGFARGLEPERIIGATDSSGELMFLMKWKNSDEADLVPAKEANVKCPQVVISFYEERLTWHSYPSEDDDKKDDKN
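AlphaScreen: HP1-beta (50 nM) preformed 30 min with biotin-H3(1-18)K9me3 peptide (50 nM) in PBS pH 7.4, 0.01% Tween-20. Compound added for 30 min at RT, then streptavidin donor/nickel chelate acceptor beads (10 ug/mL) for 30 min.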
BAZ2B block = blocks human BAZ2B; AID 504333; Potency, µM (titrated, usually from 114 µM), for inactives: at the top dose activity change, negative = inhibition, hits mostly inhibitors; Q9UIF8; actives 4.4% (n = 360,000); AlphaScreen BAZ2B-H3K14Ac peptide displacement; further: on the % scale 0 is the no-effect control and ±100 the full control effect; nearly all actives have a fitted effect of over 60% in size
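Compounds, titrated to a top concentration of 110 uM, were incubated 30 min at room temperature with preformed BAZ2B/acetyl-K14 H3 peptide complex (50 nM each). Proximity signal was measured by AlphaScreen after 20 min with beads.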
JMJD2A Tudor inh = blocks the human JMJD2A Tudor domain; O75164; AlphaScreen JMJD2A-Tudor / H3K4me3 peptide binding; Potency, µM (top dose mostly 114 µM), inactives show top-dose activity change, negative = inhibition, actives largely listed as inhibitors; actives 4.4% (n = 390,000); further: on the % scale 0 is the no-effect control and ±100 the full control effect; nearly all actives have a fitted effect of over 50% in size
Starred values were filed as active, the others as inactive; ? = inconclusive; nt = not tested or not shown; ! = not confirmed by another sample; [ ] = remark or other dose. The call rests on the fitted dose curve; in most records, active means well fitted curve in the direction sought with a large enough effect; inconclusive means small, poorly fitted or top-dose-only effect, or another doubt; inactive means no such curve, though single readings can be large; an effect the other way counts as inactive or inconclusive. Potency means the concentration at half of the fitted maximal effect.

SMILES	G9a inh	L3MBTL1 block	Sfp inh	HP1b binding inh	BAZ2B block	JMJD2A Tudor inh
O=C(N/N=C/c1ccc(O)cc1O)/C(=C/c1ccccc1)CCO	46%[59 µM]	-8%	26%	12%	-39%	79µM*
Cc1nc2scc(C)n2c(=O)c1S(=O)(=O)NCC1CCN(Cc2ccc(F)cc2)CC1	-7%[0.0925 µM]	nt	-4%	17%	-8%	-26%
Cc1[nH]n(-c2ccccc2)c(=O)c1N=Nc1c(Cl)cccc1Cl	22µM*	-1%	24%	19%	?	-22%
CC(C)n1c(-c2ccco2)csc1=Nc1cccnc1	13µM*	-22%	-13%	?	28µM*	56µM*
CCOc1ccc(NC(=O)CSc2nc(=O)[nH]c3c2CCC3)cc1	-6%[59 µM]	nt	nt	15%	-10%	1%
Cc1cnc(CN2CCc3c([nH]c4ccccc34)C2C2CCCCC2)[nH]1 (stereo not drawn)	-3%	0%	9%	-6%	-18%	-20%[57.1 µM]
COc1cccc(C(=O)OCCN2CCOCC2)c1	-6%	6%	11%	69%	-16%	-9%
CCOC(=O)c1ccc(NC(=O)c2ccc3c(c2)c(C)c(C)n3Cc2ccc(F)cc2)cc1	-3%[59 µM]	nt	nt	9%	-14%	-24%
COc1ccc(C(=O)N2CCN(c3ccc(C(C)=O)cc3)CC2)cc1S(=O)(=O)N1CCCC1	nt	1%	nt	27%	nt	-17%
COc1ccc(C(=S)N2CCNCC2)cc1	2%[59 µM]	nt	9%	10%	6%	0%
O=C(Cn1cc(COc2c(F)c(F)cc(F)c2F)nn1)c1ccc(O)cc1	nt	nt	nt	64%	nt	40µM*
COc1ccc(N2CCN(CC(=O)c3ccc(Cl)cc3)CC2)cc1	22µM*	nt	-22%	18%	?	?
COc1ccc(NC(=O)CSC2=C(C#N)C(c3ccco3)C(C(=O)Nc3nc4ccccc4s3)=C(C)N2)cc1 (stereo not drawn)	nt	nt	nt	44%	nt	-28%
Oc1ccc(-c2nc3ncccn3c2Nc2ccc3c(c2)OCO3)cc1	?	nt	-2%	-24%	50µM*	?
CC(C)C[C@H](NC(=O)c1nc[nH]c1C(=O)N1CCc2ccccc2C1)C(=O)OC(C)(C)C	17%[12.7 µM]	nt	11%	47%	-38%	-24%
Cc1nnc(-c2ccccc2)nc1N(C)C	15%[59 µM]	8%	0%	50%	0%	10%
CCc1ccc(C(=O)NNC(=O)CN2C(=O)NC3(CCCC3)C2=O)cc1	6%[12.7 µM]	5%	nt	53%	0%	-6%
O=C1Nc2ccc(I)cc2/C1=C/c1cc(Br)c(O)c(Br)c1	21µM*	nt	?	nt	nt	nt
CCN(CC(=O)Nc1cccc(OC)c1)CC(=O)Nc1ccc(C)cc1Cl	?	nt	-22%	-18%	32µM*	20µM*
Cc1ccc(/C=C/C(=O)O)cc1S(=O)(=O)NCc1ccco1	nt	24%	40µM*	18%	?	-18%
CCN1/C(=C2\SC(=S)N(Cc3ccccc3)C2=O)Sc2ccccc21	18%[59 µM]	11%	-3%	57%	2%	2%
COc1ccc(C2=CC(c3ccco3)n3ncnc3N2)cc1 (stereo not drawn)	11µM*	-1%	-45%	30%	?	-21%
Cc1ccc2[nH]c(-c3ccccc3)cc(=O)c2c1	1%	-4%	12%	18%	1%	-21%
COc1cc(OC)cc(C(=O)NCC(=O)OCC(=O)c2ccc3c(c2)-c2ccccc2C3)c1	35µM*	-12%	-9%	45%	10%	-11%
COCCCn1c(SCC(=O)N2CCCCC2C)nnc1-c1ccco1 (stereo not drawn)	-3%[2.33 µM]	-2%	?	23%	8%	-4%
SMILES	G9a inh	L3MBTL1 block	Sfp inh	HP1b binding inh	BAZ2B block	JMJD2A Tudor inh
COc1ccc(-n2cc(C(=O)NCCc3cc(OC)ccc3OC)c3ccccc3c2=O)cc1	?	nt	nt	-6%	?	50µM*
Cc1nc(/C=C/c2ccccc2)[nH]c(=O)c1-c1ccccc1	-12%	14%	13%	14%	6%	-17%
CNC(=S)N/N=C/c1ccc(-c2ccc(Cl)c([N+](=O)[O-])c2)o1	nt	-6%	-14%	10%	79µM*	-25%
Cc1c(C(=O)Nc2ccc(Cl)cc2)c2ccccn2c1CCc1ccncc1	14µM*	-8%	-7%	19%	-33%	-21%
COc1cccc(-c2c(-c3cc(OC)cc(OC)c3)n(C)c3ccc(-c4cnc(N5CCOCC5)nc4)cc23)c1	nt	3%	nt	26%	nt	-27%
Cc1ccc(C)c(-n2nnnc2SCC(=O)c2ccc3c(c2)NC(=O)CO3)c1	50µM*	1%	-4%	39%	?	-15%[57.1 µM]
CCOC(=O)c1cnc2c(C)c(Cl)ccc2c1Nc1ccc(N2CCOCC2)cc1	7.9µM*	nt	nt	-27%	10µM*	?
Cc1cccc(C)c1NC(=O)CNC(=O)c1ccccc1OCc1ccccc1	-2%	0%	nt	29%	-6%	-10%
CC(C(=O)Nc1ccccc1)n1nnc2sc3c(c2c1=O)CCCC3 (stereo not drawn)	16µM*	nt	nt	2%	-16%	-31%
C=CCN(c1ccccc1C(=O)NCC(=O)O)S(=O)(=O)c1ccccc1C	-5%	6%	27%	36%	-1%	-4%
CCCCC[C@H](O)/C=C/[C@H]1C=CC(=O)[C@@H]1C/C=C\CCCC(=O)O	35µM*!	?	56µM*!	nt	50µM*	nt
Nc1nc(-c2ccc3ccccc3c2)c(C2(O)C(=O)Nc3c(Br)cc(F)cc32)s1 (stereo not drawn)	-12%[12.7 µM]	nt	11%	20%	9%	-9%
CCc1ccc(/C=C2/SC(=S)N(CCC(=O)Nc3ccc(C(=O)O)cc3)C2=O)cc1	91%	nt	-29%	nt	?	nt
Cc1ccc2cc3cc(C(=O)N4CCN(c5cccc(C(F)(F)F)c5)CC4)sc3nc2c1	13%[59 µM]	nt	nt	24%	5%	-5%
O=C1CC(c2ccccc2F)c2c(c3ccccc3[nH]c2=O)O1 (stereo not drawn)	nt	nt	-15%	38%	-11%	-36%
Cc1cc(C(=O)CSc2nc(N)cc(=O)[nH]2)c(C)n1-c1ccc(OC(F)F)cc1	-5%	?	6%	2%	-16%	-22%
Cn1nnc2c(NCCc3ccccc3)ncnc21	3%[59 µM]	nt	nt	29%	4%	-5%
COCCn1c(-c2ccccc2)csc1=Nc1cccnc1	40µM*	?	6%	?	40µM*	?
CCOC(=O)c1ccc(NC(=O)C2Cc3ccccc3C(=O)O2)cc1 (stereo not drawn)	15%[59 µM]	nt	nt	43%	-1%	-14%
COc1ccccc1CNCC(=O)Nc1ccc(N2CCOCC2)cc1	4.5µM*	-2%	-8%	8%	50µM*	40µM*
Cc1ccc(NC(=O)CNc2ccccc2N2CCCC2=O)cc1S(=O)(=O)N1CCCCC1	3.2µM*	-3%	nt	-3%	-35%	-30%
O=C(Nc1ccc(CN2CCOCC2)cc1)c1ccco1	-16%	nt	7%	21%	-14%	-4%

Assay outcomes (PubChem BioAssay)
